Among all 5,500 compounds or so, about 2,000 (36%) were called active. Inconclusive results (about 18%) are left out. Cut-off read from the data, not from the text of the source: active = normalized growth mostly below about 0.91 (no sharp cut-off); inconclusive = no clear call, values can overlap the other calls; inactive = mostly above about 0.92. This is one part of the list.
Test: chemical genetic growth profiling, strain panel (AID 1159580);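 note: tested at 20 µM; growth read once vehicle control cultures reached saturation at 30 °C; 1 = growth at the plate median or of vehicle wells; lower values mean less growth of the strain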
Details: S. cerevisiae deletion strains, growth OD
[1] = locus YAL040C, strain CLN3, active compounds read low
[2] = locus YDR363W, strain ESC2, active compounds read low
[3] = locus YER002W, strain NOP16, active compounds read low
[4] = locus YJR075W, strain HOC1, active compounds read low
[5] = locus YNL128W, strain TEP1, active compounds read low
[6] = locus YNL153C, strain GIM3, active compounds read low
[7] = locus YNL175C, strain NOP13, active compounds read low
[8] = locus YNL197C, strain WHI3, active compounds read low
[9] = locus YNL224C, strain SQS1, active compounds read low
[10] = locus YOR083W, strain WHI5 (second series), active compounds read low

Measured: normalized growth

C[C@@H](NCCc1ccc(O)cc1)[C@@H](O)c1ccc(O)cc1
inactive: [1] 0.986 | locus YCL061C, strain MRC1 (second series), active compounds read low 0.989 | locus YDR150W, strain NUM1, active compounds read low 1.01 | [2] 0.991 | [3] 0.992 | locus YGR229C, strain SMI1, active compounds read low 0.99 | [4] 0.993 | locus YMR263W, strain SAP30, active compounds read low 0.986 | locus YMR307W, strain GAS1, active compounds read low 1.02 | [5] 0.994 | [6] 1.03 | [7] 0.999 | [8] 0.992 | [9] 0.991 | locus YNL322C, strain KRE1, active compounds read low 0.974 | [10] 1 | locus YPL055C, strain LGE1, active compounds read low 0.995

CC(=O)NCCc1ccc(O)c(O)c1
inactive: locus YAL013W, strain DEP1, active compounds read low 1.03 | [1] 1.01 | [2] 1.05 | [3] 1 | [4] 1.02 | [5] 0.999 | [6] 0.986 | [7] 1.01 | [8] 1.01 | [9] 0.998 | [10] 1.02 | locus YPL241C, strain CIN2, active compounds read low 1.01

Reference: PubChem BioAssay AID1159580 (chemical genetic matrix, 2015)
